In PubChem BioAssay (NCATS):
Where “and” joins values, the source holds several entries; their conditions need not be identical. Equal entries are not always repeated. Inconclusive results are not listed. Calls of active or inactive are those of the source. Unless noted, the call rests on the fitted dose curve; in most records, active means well fitted curve in either direction with a large enough effect (not every such curve was filed as active); inconclusive means small, poorly fitted or top-dose-only effect, or another doubt; inactive means flat fitted curve, though single readings scatter.

Tests used:
[1] = AP1 Signaling Pathway (AID 357);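 further: ME-180 reporter cells stimulated with EGF at its EC50 level; on the % scale 0 is the no-effect control and ±100 the full control effect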
How it was run: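 First, ME-180 AP-1-bla cells were cultured overnight at 37 °C in low-serum Opti-MEM. Next, titrated compounds with EC50 EGF were incubated 5 hours. Finally, CCF4 was added for 2.5 hours and the 460/530 nm ratio recorded.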

[2] = NFAT Signaling Pathway (AID 444); conditions: Jurkat NFAT-bla M1, carbachol, beta-lactamase ratio, 5 h;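 further: carbachol stimulus at about its EC50 of 1 µM final; on the % scale 0 is the no-effect control and ±100 the full control effect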
How it was run: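 Jurkat cells with NFAT-driven β-lactamase reporter and co-expressed M1 receptor, stimulated with carbachol (final 1 uM, ~EC50), compound titration, 5 h at 37 °C. CCF4 loaded 1 h at RT; 460/530 nm ratio gave %activity and AC50.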

[3] = Stat Signaling Pathway (AID 446);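 further: ME-180 cervical cancer cells given 40 pM IL-6 alongside compound; SIE-controlled beta-lactamase reporter measured as 460/530 nm FRET emission ratio; on the % scale 0 is the no-effect control and ±100 the full control effect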
How it was run: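 ME-180 cells carrying a SIE-driven beta-lactamase reporter are stimulated with 40 pM IL-6 for 5 h at 37C in the presence of compound. The 460/530 nm FRET substrate ratio is read after 2.5 h at RT. Data are normalised to 300 pM IL-6 and to 125 nM JAK inhibitor controls.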

[4] = biological target: Glucocorticoid receptor (Homo sapiens) (UniProt P04150); assay: GR-GFP Redistribution (AID 450;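 active means compounds whose dose series gives a full or clear partial fitted curve of increased nuclear translocation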; further: potency means the concentration at half of the fitted maximal effect); conditions: U2OS GR-GFP nuclear translocation, laser cytometry, 2 h
Chain of Glucocorticoid receptor (Homo sapiens) (P04150 whole entry, looked up, the tested form may be a part): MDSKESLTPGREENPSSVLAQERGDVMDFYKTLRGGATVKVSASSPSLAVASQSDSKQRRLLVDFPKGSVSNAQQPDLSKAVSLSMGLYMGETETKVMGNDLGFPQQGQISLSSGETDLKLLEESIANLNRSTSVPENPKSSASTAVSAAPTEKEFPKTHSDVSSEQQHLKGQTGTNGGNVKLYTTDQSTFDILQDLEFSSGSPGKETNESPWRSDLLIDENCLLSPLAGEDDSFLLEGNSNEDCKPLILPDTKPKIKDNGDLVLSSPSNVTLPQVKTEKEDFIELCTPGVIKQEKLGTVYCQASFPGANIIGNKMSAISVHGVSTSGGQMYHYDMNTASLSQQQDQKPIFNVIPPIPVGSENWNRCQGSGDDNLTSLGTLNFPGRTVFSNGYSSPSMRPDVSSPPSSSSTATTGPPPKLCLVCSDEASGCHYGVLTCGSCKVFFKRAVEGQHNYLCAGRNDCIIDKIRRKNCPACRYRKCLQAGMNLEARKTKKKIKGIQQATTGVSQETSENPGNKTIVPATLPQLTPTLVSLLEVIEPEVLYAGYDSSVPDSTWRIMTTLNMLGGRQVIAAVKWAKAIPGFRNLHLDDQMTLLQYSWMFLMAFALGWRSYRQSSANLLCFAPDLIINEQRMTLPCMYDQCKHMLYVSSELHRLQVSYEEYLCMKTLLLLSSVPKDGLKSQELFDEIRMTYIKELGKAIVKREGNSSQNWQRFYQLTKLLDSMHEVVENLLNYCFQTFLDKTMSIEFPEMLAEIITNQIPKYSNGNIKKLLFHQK

[5] = biological target: Cytochrome P450 1A2 (Homo sapiens) (UniProt P05177); assay: p450-cyp1a2 (AID 410; calls by dose curve; further: potency means the concentration at half of the fitted maximal effect;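 on activity change, negative = inhibition: -100% = full effect of reference inhibitor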)
Chain of Cytochrome P450 1A2 (Homo sapiens) (P05177 whole entry, looked up): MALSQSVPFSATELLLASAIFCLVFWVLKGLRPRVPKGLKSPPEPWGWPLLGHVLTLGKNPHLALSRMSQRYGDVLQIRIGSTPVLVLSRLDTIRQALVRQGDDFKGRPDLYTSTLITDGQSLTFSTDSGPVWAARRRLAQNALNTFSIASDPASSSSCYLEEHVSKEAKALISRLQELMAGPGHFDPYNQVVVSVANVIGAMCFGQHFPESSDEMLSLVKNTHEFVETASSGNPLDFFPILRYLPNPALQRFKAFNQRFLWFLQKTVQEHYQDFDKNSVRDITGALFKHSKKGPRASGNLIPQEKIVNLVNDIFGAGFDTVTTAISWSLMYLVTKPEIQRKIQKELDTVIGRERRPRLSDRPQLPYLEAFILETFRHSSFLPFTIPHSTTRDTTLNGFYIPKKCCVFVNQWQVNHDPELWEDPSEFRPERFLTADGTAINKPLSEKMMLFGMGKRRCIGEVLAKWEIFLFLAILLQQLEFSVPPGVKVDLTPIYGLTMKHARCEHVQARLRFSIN
How it was run: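 20nM CYP1A2 with 100uM Luciferin-ME (at Km) in 100mM KPO4; compound preincubated 10 min, NADPH regeneration added, 60 min at room temperature. Luciferin quantified by luminescence after detection reagent; normalized to 57 uM furafylline.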

[6] = biological target: Glucocorticoid receptor (Homo sapiens) (UniProt P04150); assay: GR-EFC Redistribution (AID 451; calls by dose curve; further: potency means the concentration at half of the fitted maximal effect); conditions: CHO-K1 GR-EFC translocation, beta-gal luminescence, 2 h
How it was run: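 CHO-K1 cells expressing nuclear EA and GR-ED fragments of b-gal; compounds titrated up to 46 uM final, 2 h at 37 C. GR nuclear translocation read as complemented b-gal luminescence after 1 h RT detection.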

[7] = biological target: Mitogen-activated protein kinase 10 (Mus musculus) (UniProt Q61831); assay: JNK3 AlphaScreen Assay (AID 530);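 further: kinase came from lysate of stimulated human HepG2 cells; signal reports phosphorylation of biotinylated GST-cJun 1-79 at Ser73 with 10 µM ATP; on the % scale 0 is the no-effect control and ±100 the full control effect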
How it was run: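 Pre-activated (IL-1β/TNFα) JNK3 in HepG2 lysates phosphorylates biotin-GST-cJun(1-79), 10 uM ATP; anti-phospho-cJun(Ser73) AlphaScreen read at room temperature, pH 7.6 Tris buffer. Compounds pre-incubated 15 min as titrations.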

[8] = Cell Viability - BJ (AID 421; calls by dose curve;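 further: potency means the concentration at half of the fitted maximal effect; cells exposed to compound for 40 hours at 37 °C before readout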); conditions: BJ fibroblast viability, qHTS
How it was run: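 Normal human BJ foreskin fibroblasts, 1500/well in complete medium, treated 40 hr at 37 °C. Cellular ATP by CellTiter-Glo luminescence; normalized to DMSO and 100 uM tamoxifen, AC50 from Hill fit.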

[9] = Cell Viability - Hek293 (AID 427;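 active means compounds whose dose-response curve shows a full or clear partial loss of cell viability, called from curve shape rather than a numeric limit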;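 further: potency means the concentration at half of the fitted maximal effect; cells exposed to compound for 40 hours at 37 °C before reading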); conditions: qHTS
How it was run: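 HEK293 cells in complete medium were exposed to compound for 40 hr at 37 °C, then cellular ATP was read by CellTiter-Glo luminescence. Data were normalized to DMSO (basal) and 100 uM tamoxifen (100% inhibition), and AC50 came from Hill fits.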

[10] = Cell Viability - HepG2 (AID 433; calls by dose curve;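 further: potency means the concentration at half of the fitted maximal effect; potency for ATP loss meaning cytotoxicity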); conditions: qHTS
How it was run: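 Cytotoxicity read as ATP loss (CellTiter-Glo luminescence) after 40 hr compound exposure of HepG2, 1500 cells/well, 37 °C. AC50 by Hill equation; 0% set by DMSO, 100% inhibition by 100 uM tamoxifen.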

[11] = Cell Viability - MRC5 (AID 434; calls by dose curve;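 further: potency means the concentration at half of the fitted maximal effect; potency reflects cytotoxicity seen as loss of intracellular ATP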); conditions: MRC5 lung fibroblast viability, qHTS
How it was run: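 MRC5 normal human lung fibroblasts, 1500 cells/well, exposed to compound for 40 hr at 37 C. Cellular ATP was read by CellTiter-Glo luminescence; data normalized to DMSO and 100 uM tamoxifen, with AC50 from Hill fits.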

[12] = Cell Viability - N2a (AID 540; active means well fitted curve in the direction sought with a large enough effect; an effect the other way counts as inactive or inconclusive;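 further: plate controls were DMSO alone for no effect and tamoxifen control for full effect; nearly all actives have a fitted effect of over 45% in size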)
How it was run: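 Mouse neuroblastoma N2a cells, 1500/well, exposed to compounds 40 h at 37 °C in complete medium. Viability measured as cellular ATP by CellTiter-Glo luminescence; AC50 from Hill fits of concentration-response.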

[13] = Cell Viability - NIH 3T3 (AID 541; active means well fitted curve in the direction sought with a large enough effect; an effect the other way counts as inactive or inconclusive;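 further: plate controls were DMSO alone for no effect and tamoxifen positive control for full effect; nearly all actives have a fitted effect of over 25% in size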); conditions: NIH 3T3 cell viability, qHTS; activity change, negative = cytotoxicity: at 92.2 µM (top of the series)
How it was run: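 Mouse NIH 3T3 fibroblasts, 1000 cells/well, rested 5 hr at 37 °C, then exposed to compound for 40 hr at 37 °C in complete medium. Viability read as intracellular ATP by CellTiter-Glo luminescence; AC50 from Hill-equation fits of concentration-response data.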

[14] = Cell Viability - HUV-EC-C (AID 542; active means well fitted curve in the direction sought with a large enough effect; an effect the other way counts as inactive or inconclusive; further: on the % scale 0 is the no-effect control and ±100 the full control effect; nearly all actives have a fitted effect of over 35% in size)
How it was run: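 HUV-EC-C human vascular endothelial cells, 1000/well, exposed to compound for 40 hr at 37 °C in complete medium. Intracellular ATP was read by CellTiter-Glo luminescence. AC50 came from Hill-equation fits of concentration-response data.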

[15] = Cell Viability - SH-SY5Y (AID 544; active means well fitted curve in the direction sought with a large enough effect; an effect the other way counts as inactive or inconclusive;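 further: 0% = DMSO alone and -100% = 100 µM tamoxifen; nearly all actives have a fitted effect of over 55% in size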); conditions: SH-SY5Y neuroblastoma cell viability; viability change, negative = cytotoxic: at 92.2 µM (top of the series)
How it was run: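 SH-SY5Y human neuroblastoma cells (1500/well) incubated 5 h, then compound-treated 40 h at 37 °C in complete medium. Viability read as intracellular ATP by CellTiter-Glo luminescence after 20 min; AC50 from Hill-equation fits of qHTS concentration-response.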

[16] = Cell Viability - Renal Proximal Tubule (AID 545; active means well fitted curve in the direction sought with a large enough effect; an effect the other way counts as inactive or inconclusive;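 further: 0% = DMSO only and -100% = 100 µM tamoxifen; nearly all actives have a fitted effect of over 40% in size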)
How it was run: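 Viability taken as intracellular ATP (CellTiter-Glo luminescence) after 40 hr, 37 °C compound treatment of primary proximal tubule cells from rat kidney, 1000 cells/well; Hill-equation fits of qHTS concentration-response data gave AC50.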

[17] = Cell Viability - Mesenchymal (AID 546; active means well fitted curve in the direction sought with a large enough effect; an effect the other way counts as inactive or inconclusive;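 further: cells exposed to compound for 40 hours before reading; 0% = DMSO only and -100% = 100 µM tamoxifen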)
How it was run: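 Human kidney mesenchymal cells from normal renal glomeruli, 1000 cells/well, rested 5 hr at 37 °C, then treated 40 hr at 37 °C in complete medium. Cellular ATP read by CellTiter-Glo luminescence; AC50 from Hill-equation fits.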

[18] = biological target: Lysosomal acid glucosylceramidase (Homo sapiens) (UniProt P04062); assay: Glucocerebrosidase-p2 (AID 348; in the data active means potency below about 10 µM; further: potency means the concentration at half of the fitted maximal effect); conditions: purified GBA, blue fluorogenic substrate, 40 min
Chain of Lysosomal acid glucosylceramidase (Homo sapiens) (P04062 whole entry, looked up): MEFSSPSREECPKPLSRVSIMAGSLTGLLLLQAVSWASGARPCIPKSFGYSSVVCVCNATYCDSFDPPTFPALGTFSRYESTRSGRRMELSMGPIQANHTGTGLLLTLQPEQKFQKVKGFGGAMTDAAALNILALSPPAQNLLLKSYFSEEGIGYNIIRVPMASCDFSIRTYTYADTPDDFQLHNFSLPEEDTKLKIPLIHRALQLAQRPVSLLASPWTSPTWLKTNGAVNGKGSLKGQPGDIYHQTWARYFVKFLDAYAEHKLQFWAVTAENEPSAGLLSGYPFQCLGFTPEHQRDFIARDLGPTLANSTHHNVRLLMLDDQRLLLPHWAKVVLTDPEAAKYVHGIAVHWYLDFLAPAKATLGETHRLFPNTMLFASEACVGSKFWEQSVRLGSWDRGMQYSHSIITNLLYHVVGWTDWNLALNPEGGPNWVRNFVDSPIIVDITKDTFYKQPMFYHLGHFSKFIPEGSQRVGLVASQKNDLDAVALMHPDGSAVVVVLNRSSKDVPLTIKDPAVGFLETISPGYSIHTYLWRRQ
How it was run: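 Compounds titrated from 0.6 nM upwards against 0.2 nM enzyme in pH 5.9 citric acid/KH2PO4, taurocholate, tween-20; blue fluorogenic substrate 80 uM, 40 min room temperature, stopped and read Ex 365/Em 440 for AC50.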

[19] = Cell Viability - Jurkat (AID 426;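 active means dose-dependent loss of cell ATP signal giving a full or clear fitted curve, ranked by lower potency value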; further: potency means the concentration at half of the fitted maximal effect); conditions: qHTS
How it was run: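 Jurkat (Clone E6-1) cells, 5000/well in complete medium, exposed to compounds for 40 hr at 37C; intracellular ATP measured by CellTiter-Glo luminescence after 20 min at room temperature. AC50 from Hill fits.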

[20] = Cell Viability - H-4-II-E (AID 543; active means well fitted curve in the direction sought with a large enough effect; an effect the other way counts as inactive or inconclusive; further: on the % scale 0 is the no-effect control and ±100 the full control effect; nearly all actives have a fitted effect of over 35% in size)
How it was run: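 Rat hepatoma H-4-II-E cells, 1500 per well, treated 40 h at 37 °C in complete medium. Cellular ATP read by CellTiter-Glo luminescence; AC50 from Hill fits of concentration-response.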

[21] = at 17.2 µM (top of the series) unless noted

CC(=O)O[C@]1(C(C)=O)CC[C@H]2[C@@H]3C=C(C)C4=CC(=O)CC[C@]4(C)[C@H]3CC[C@@]21C
active: Potency [4] 0.00185 µM
inactive: outcome [1] | activity change, negative = inhibition [2, 21] -25.3% | outcome [3]

CCCCNc1ccc(C(=O)OCCOCCOCCOCCOCCOCCOCCOCCOCCOC)cc1
inactive: outcome [1] | Potency [5] | activity change, negative = inhibition [2, 21] -6.05% | outcome [3] | Potency [4] > 20.6 µM | Potency [6] > 20.6 µM | Potency [7]

CN1CCC[C@@H]1CCO[C@](C)(c1ccccc1)c1ccc(Cl)cc1
inactive: outcome [1] | Potency [5] | outcome [3] | Potency [7]

CCN(CC)CCNc1ccc(CO)c2sc3ccccc3c(=O)c12
active: Potency [5] 0.126 µM
inactive: outcome [1] | activity change, negative = inhibition [2, 21] -29.8% | Potency [4] > 20.6 µM | Potency [6] > 20.6 µM | Potency [7]

NS(=O)(=O)c1cc(C(=O)O)cc(N2CCCC2)c1Oc1ccccc1
inactive: outcome [1] | Potency [5] | activity change, negative = inhibition [2, 21] -7.88% | outcome [3] | Potency [6] > 20.6 µM | Potency [7]
active: Potency [4] 2.81 µM

CC(=O)O[C@]1(C(C)=O)CC[C@H]2[C@@H]3C=C(Cl)C4=CC(=O)CC[C@]4(C)[C@H]3CC[C@@]21C
inactive: outcome [1] | activity change, negative = inhibition [2, 21] -29% | outcome [3]

O=C1C(CCS(=O)c2ccccc2)C(=O)N(c2ccccc2)N1c1ccccc1 (stereo not drawn)
inactive: outcome [1] | Potency [5] | activity change, negative = inhibition [2, 21] -0.885% and -5.88% | outcome [3] | Potency [4] > 20.6 µM | Potency [6] > 20.6 µM | Potency [7]

CCc1cc(Cl)c(OC)c(C(=O)NC[C@@H]2CCCN2CC)c1O
active: Potency [5] 3.98 µM
inactive: outcome [1] | outcome [3] | Potency [4] > 20.6 µM | Potency [6] > 20.6 µM | Potency [7]

NC(N)=NCc1cccc(I)c1
active: Potency [5] 12.6 µM
inactive: outcome [1] | activity change, negative = inhibition [2, 21] -11.1% [at 38 µM] | outcome [3] | Potency [4] > 46 µM | Potency [6] > 46 µM | Potency [7]

CC(C)(C)NC[C@H](O)COc1nsnc1N1CCOCC1
inactive: outcome [1] | activity change, negative = inhibition ([2]; at 17.2 µM (top of the series)) 1.16% and 3.92% | activity change, negative = inhibition ([2]; at 38 µM (top of the series)) -1.27% | outcome [3] | Potency [4] > 46 µM and > 20.6 µM | Potency [6] > 46 µM and > 20.6 µM | Potency [7]

COc1cc(C(=O)NCc2ccc(OCCN(C)C)cc2)cc(OC)c1OC
inactive: outcome [1] | Potency [5] | activity change, negative = inhibition [2, 21] -15.8% | outcome [3] | Potency [4] > 20.6 µM | Potency [6] > 20.6 µM | Potency [7]

CC(O)Cn1cnc2c1c(=O)n(C)c(=O)n2C (stereo not drawn)
inactive: outcome [1] | activity change, negative = inhibition [2, 21] 10.8% | outcome [3]

COc1ccc(C(Cl)=C(c2ccc(OC)cc2)c2ccc(OC)cc2)cc1
inactive: outcome [1] | Potency [5] | Potency [8] > 92 µM | Potency [9] > 92 µM | Potency [10] > 92 µM | Potency [11] > 92 µM | outcome [3] | Potency [4] > 20.6 µM | Potency [6] > 20.6 µM | Potency [7] | Potency [12] | activity change, negative = cytotoxicity [13] -7.28% | outcome [14] | viability change, negative = cytotoxic [15] -10.7% | outcome [16] | outcome [17]

CN(C)CCC[C@@]1(c2ccc(F)cc2)OCc2cc(C#N)ccc21
inactive: outcome [1] | Potency [5] | outcome [3] | Potency [4] > 46 µM | Potency [6] > 46 µM

CC(=O)OC[C@H]1O[C@@H](n2ncc(=O)[nH]c2=O)[C@H](OC(C)=O)[C@@H]1OC(C)=O
inactive: outcome [1] | activity change, negative = inhibition [2, 21] -22.9% | outcome [3] | Potency [4] > 20.6 µM

CC(C)(C)NC[C@H](O)COc1cccc2c1CCCC2=O
inactive: outcome [1] | Potency [5] | activity change, negative = inhibition [2, 21] -6.3% and -2.31% | outcome [3] | Potency [4] > 20.6 µM | Potency [6] > 20.6 µM | Potency [7]

O=C(O)CCc1nc2ccccc2[nH]1
inactive: Potency [18] > 11.4 µM | outcome [1] | activity change, negative = inhibition [2, 21] 5.96% [at 7.69 µM] | outcome [3] | Potency [7]

CCc1oc2ccccc2c1C(=O)c1cc(Br)c(O)c(Br)c1
inactive: Potency [18] > 11.4 µM | Potency [4] > 20.6 µM and > 46 µM | Potency [6] > 20.6 µM and > 9.22 µM | Potency [7]

COc1ccc(C(=O)c2ccccc2)c(O)c1
inactive: outcome [1] | Potency [8] > 92 µM | Potency [19] > 92 µM | Potency [9] > 92 µM | Potency [10] > 92 µM | Potency [11] > 92 µM | activity change, negative = inhibition [2, 21] -6.2% | outcome [3] | Potency [4] > 20.6 µM | Potency [6] > 20.6 µM | Potency [7] | Potency [12] | activity change, negative = cytotoxicity [13] -13.4% | outcome [14] | Potency [20] | viability change, negative = cytotoxic [15] -8.89% | outcome [16] | outcome [17]
active: Potency [5] 1.58 µM
